Results published in PubChem BioAssay AID1159580 (chemical genetic matrix, 2015).
“And” between values parts separate entries of the source, which are not always exact repeats. Equal values may be shown once. About 2,000 (36%) of roughly 5,500 compounds were called active. Another 18% or so got no clear call; they are omitted. No stated cut-off is given here; in the data, active means normalized growth mostly below about 0.91 (no sharp cut-off); inconclusive means no clear call, values can overlap the other calls; inactive means mostly above about 0.92. The list shows a part of the results.

Experiment: chemical genetic growth profiling, strain panel (AID 1159580);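 further: tested at 20 µM; growth read once vehicle control cultures reached saturation at 30 °C; 1 = growth at the plate median or of vehicle wells; lower values mean less growth of the strain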
Settings: growth OD

Measured: normalized growth

CCCn1c(=O)c2[nH]c(C3CCCC3)nc2n(CCC)c1=O
inactive: S. cerevisiae deletion strains, locus YJR043C, strain POL32, hits give low values 0.989 | S. cerevisiae deletion strains, locus YJR075W, strain HOC1, hits give low values 0.968 and 0.985 | S. cerevisiae deletion strains, locus YKL009W, strain mrt4, hits give low values 0.966 | S. cerevisiae deletion strains, locus YKL068W, hits give low values 0.965 | S. cerevisiae deletion strains, locus YKL085W, strain MDH1 (second series), hits give low values 0.994 | S. cerevisiae deletion strains, locus YKL085W, strain MDH1, hits give low values 0.994 | S. cerevisiae deletion strains, locus YKL160W, strain elf1, hits give low values 0.996 | S. cerevisiae deletion strains, locus YKL190W, strain CNB1, hits give low values 0.981 | S. cerevisiae deletion strains, locus YKR001C, strain vps1, hits give low values 0.964 | S. cerevisiae deletion strains, locus YKR026C, strain gcn3, hits give low values 0.998 | S. cerevisiae deletion strains, locus YKR091W, strain srl3, hits give low values 0.982 | S. cerevisiae deletion strains, locus YLL001W, strain dnm1, hits give low values 0.986 | S. cerevisiae deletion strains, locus YLL026W, hits give low values 0.974 | S. cerevisiae deletion strains, locus YLL041C, strain sdh2, hits give low values 0.979 | S. cerevisiae deletion strains, locus YLR027C, strain aat2, hits give low values 0.987 | S. cerevisiae deletion strains, locus YLR039C, strain RIC1, hits give low values 0.881 | S. cerevisiae deletion strains, locus YLR058C, strain SHM2, hits give low values 0.982 | S. cerevisiae deletion strains, locus YLR102C, strain apc9, hits give low values 0.957 | S. cerevisiae deletion strains, locus YLR221C, strain rsa3, hits give low values 1 | S. cerevisiae deletion strains, locus YLR258W, strain gsy2, hits give low values 0.963 | S. cerevisiae deletion strains, locus YLR262C, strain YPT6 (second series), hits give low values 0.965 | S. cerevisiae deletion strains, locus YLR262C, strain YPT6, hits give low values 0.854 | S. cerevisiae deletion strains, locus YLR268W, strain sec22, hits give low values 0.957 | S. cerevisiae deletion strains, locus YLR320W, strain mms22, hits give low values 0.974 | S. cerevisiae deletion strains, locus YLR330W, strain CHS5, hits give low values 0.98 | S. cerevisiae deletion strains, locus YLR342W, strain FKS1 (second series), hits give low values 0.979 | S. cerevisiae deletion strains, locus YLR342W, strain FKS1, hits give low values 0.987 | S. cerevisiae deletion strains, locus YLR357W, strain rsc2, hits give low values 0.986 | S. cerevisiae deletion strains, locus YLR370C, strain arc18, hits give low values 0.986 | S. cerevisiae deletion strains, locus YLR371W, strain rom2, hits give low values 0.951 | S. cerevisiae deletion strains, locus YLR384C, strain iki3, hits give low values 0.995 | S. cerevisiae deletion strains, locus YLR418C, strain cdc73, hits give low values 1.01 | S. cerevisiae deletion strains, locus YML016C, strain PPZ1, hits give low values 0.992 | S. cerevisiae deletion strains, locus YML032C, strain rad52, hits give low values 0.959 | S. cerevisiae deletion strains, locus YML120C, strain ndi1, hits give low values 0.997 | S. cerevisiae deletion strains, locus YML124C, strain tub3, hits give low values 0.972 | S. cerevisiae deletion strains, locus YMR058W, strain fet3, hits give low values 1 | S. cerevisiae deletion strains, locus YMR078C, strain ctf18, hits give low values 0.972 | S. cerevisiae deletion strains, locus YMR125W, strain sto1, hits give low values 0.994 | S. cerevisiae deletion strains, locus YMR129W, hits give low values 0.968 | S. cerevisiae deletion strains, locus YMR205C, strain PFK2, hits give low values 0.967 | S. cerevisiae deletion strains, locus YMR223W, strain ubp8, hits give low values 0.97 | S. cerevisiae deletion strains, locus YMR231W, strain pep5, hits give low values 0.994 | S. cerevisiae deletion strains, locus YMR263W, strain SAP30, hits give low values 0.993 | S. cerevisiae deletion strains, locus YMR307W, strain GAS1, hits give low values 0.947 | S. cerevisiae deletion strains, locus YNL067W, strain RPL9B, hits give low values 0.986 | S. cerevisiae deletion strains, locus YNL071W, strain lat1, hits give low values 0.997 | S. cerevisiae deletion strains, locus YNL128W, strain TEP1, hits give low values 1 | S. cerevisiae deletion strains, locus YNL153C, strain GIM3, hits give low values 0.998 and 0.965 | S. cerevisiae deletion strains, locus YNL175C, strain NOP13, hits give low values 0.977 | S. cerevisiae deletion strains, locus YNL197C, strain WHI3, hits give low values 0.976 | S. cerevisiae deletion strains, locus YNL209W, strain ssb2, hits give low values 0.994 | S. cerevisiae deletion strains, locus YNL224C, strain SQS1, hits give low values 0.975 | S. cerevisiae deletion strains, locus YNL233W, strain BNI4, hits give low values 0.991 | S. cerevisiae deletion strains, locus YNL248C, strain rpa49, hits give low values 0.992 | S. cerevisiae deletion strains, locus YNL250W, strain rad50, hits give low values 0.973 | S. cerevisiae deletion strains, locus YNL271C, strain bni1, hits give low values 0.974 | S. cerevisiae deletion strains, locus YNL298W, strain CLA4, hits give low values 0.972 | S. cerevisiae deletion strains, locus YNL307C, strain MCK1, hits give low values 0.97 | S. cerevisiae deletion strains, locus YNL322C, strain KRE1 (second series), hits give low values 0.986 | S. cerevisiae deletion strains, locus YNL322C, strain KRE1, hits give low values 0.984 and 0.987 | S. cerevisiae deletion strains, locus YNR049C, strain mso1, hits give low values 0.984 | S. cerevisiae deletion strains, locus YNR052C, strain pop2, hits give low values 0.975 | S. cerevisiae deletion strains, locus YOL006C, strain TOP1, hits give low values 0.986 | S. cerevisiae deletion strains, locus YOL012C, strain htz1 0.878 | S. cerevisiae deletion strains, locus YOL147C, strain pex11, hits give low values 0.962 | S. cerevisiae deletion strains, locus YOR001W, strain rrp6, hits give low values 0.995 | S. cerevisiae deletion strains, locus YOR061W, strain CKA2, hits give low values 0.995 | S. cerevisiae deletion strains, locus YOR069W, strain VPS5, hits give low values 0.989 | S. cerevisiae deletion strains, locus YOR070C, strain gyp1, hits give low values 0.993 | S. cerevisiae deletion strains, locus YOR080W, strain dia2, hits give low values 0.984 | S. cerevisiae deletion strains, locus YOR083W, strain WHI5 (second series), hits give low values 0.989 | S. cerevisiae deletion strains, locus YOR083W, strain WHI5, hits give low values 1.01 | S. cerevisiae deletion strains, locus YOR106W, strain vam3, hits give low values 0.996 | S. cerevisiae deletion strains, locus YOR136W, strain idh2, hits give low values 0.954 | S. cerevisiae deletion strains, locus YOR144C, strain elg1, hits give low values 0.965 | S. cerevisiae deletion strains, locus YOR184W, strain ser1, hits give low values 0.955 | S. cerevisiae deletion strains, locus YOR265W, strain rbl2, hits give low values 0.991 | S. cerevisiae deletion strains, locus YOR270C, strain vph1, hits give low values 0.998 | S. cerevisiae deletion strains, locus YOR290C, strain snf2, hits give low values 0.923 | S. cerevisiae deletion strains, locus YOR316C, strain cot1, hits give low values 0.977 | S. cerevisiae deletion strains, locus YPL051W, strain arl3, hits give low values 0.987 | S. cerevisiae deletion strains, locus YPL055C, strain LGE1, hits give low values 0.976 | S. cerevisiae deletion strains, locus YPL078C, strain atp4, hits give low values 0.994 | S. cerevisiae deletion strains, locus YPL106C, strain sse1, hits give low values 0.976 | S. cerevisiae deletion strains, locus YPL240C, strain hsp82, hits give low values 0.983 | S. cerevisiae deletion strains, locus YPL241C, strain CIN2, hits give low values 0.954 and 1.01 | S. cerevisiae deletion strains, locus YPR119W, strain clb2, hits give low values 0.967 | S. cerevisiae deletion strains, locus YPR141C, strain kar3, hits give low values 0.977 | S. cerevisiae deletion strains, locus YPR163C, strain tif3, hits give low values 0.969 | S. cerevisiae deletion strains, locus YPR167C, strain met16, hits give low values 0.982 | S. cerevisiae deletion strains, strain wtn01, hits give low values 0.98 | S. cerevisiae strains, strain wild type, hits give low values 0.981
